An excerpt weighted towards active compounds, which were near 3.9% of everything screened.
PLC-gamma1 inh – inhibitors of human phospholipase C gamma1. P19174. purified PLC-gamma1, fluorogenic substrate, fluorescence. inhibition, % at 12.2 µM. 370,000 compounds, 0.84% hits. AID 720700; in the data active = inhibition above about 9.5%
AHR act – human AHR activation | AHR-responsive luciferase reporter cells, luminescence | 320,000 compounds, 2.5% hits | AID 2796 | activation, % at 5 µM | P35869; in the data active = activation above about 47%;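 note: 0% = vehicle wells and 100% = reference agonist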
HIF act – HIF pathway transcriptional activation. U2OS HRE-luciferase reporter, luminescence; normalized: DMSO 0%, desferrioxamine 100%. activation, % at 7.5 µM (by protocol). 300,000 compounds, 0.32% hits;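 active = mean activation of at least 10% of the iron chelator positive control signal, with at least half of replicates also reaching 10%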
PLC-beta3 inh – blocks human PLC-beta3 enzyme activity; inhibition, % at 12.2 µM; Q01970; Purified PLC-beta3, fluorogenic substrate, fluorescence; 370,000 compounds, 0.18% hits; AID 720704; in the data active = inhibition above about 11%;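 note: 0% = median of compound wells on plate and 100% = full blocker control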
Yeast superoxide – lowers age-related superoxide in aged yeast cells; S. cerevisiae aged cells, superoxide DHE fluorescence; stronger effect = lower value; AID 2690; 330,000 compounds, 0.18% hits; superoxide response (% of plate mean), % at 10 µM;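 active = superoxide response under a set limit, about three screen SD below normal, cut at about 65% in these data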;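 note: yeast aged for seven days with compound at 30 °C before DHE staining; 100% = average MFI of all compound-treated wells on the plate with controls excluded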
HGIII-sPLA2 inh – Inhibits HGIII-sPLA2 liposome hydrolysis, primary screen | Q9NZ20 | QFRET BODIPY PC-A2 liposome hydrolysis, fluorescence | inhibition, % at 12.2 µM | 370,000 compounds, 0.56% hits | AID 743126;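 active = inhibition above mean plus 3 SD of compounds lying within the high and low control bounds, cut at about 19% in these data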;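 note: 0% = median of test compound wells and 100% = no enzyme DMSO wells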
Target sequence (Q9NZ20 whole entry, looked up): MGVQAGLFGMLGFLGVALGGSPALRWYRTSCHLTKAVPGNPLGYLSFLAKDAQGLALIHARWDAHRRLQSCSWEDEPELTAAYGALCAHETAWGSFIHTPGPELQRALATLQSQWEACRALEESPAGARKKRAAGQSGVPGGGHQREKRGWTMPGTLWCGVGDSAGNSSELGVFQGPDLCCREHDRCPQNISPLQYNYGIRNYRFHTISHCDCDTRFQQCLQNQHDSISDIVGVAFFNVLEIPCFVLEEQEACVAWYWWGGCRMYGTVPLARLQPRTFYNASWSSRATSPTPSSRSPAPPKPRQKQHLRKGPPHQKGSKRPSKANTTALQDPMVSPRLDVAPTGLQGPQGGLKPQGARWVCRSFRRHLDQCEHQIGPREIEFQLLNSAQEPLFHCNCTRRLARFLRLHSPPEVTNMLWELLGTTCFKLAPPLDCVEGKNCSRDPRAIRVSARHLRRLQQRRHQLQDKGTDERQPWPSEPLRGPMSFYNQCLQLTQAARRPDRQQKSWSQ
* = called active by the depositor; i = inactive; / = not tested or not shown.

SMILES	PLC-gamma1 inh	AHR act	HIF act	PLC-beta3 inh	Yeast superoxide	HGIII-sPLA2 inh
O=C(Nc1nc(-c2ccccn2)cs1)c1ccc(S(=O)(=O)N2CCCCC2)cc1	/	34	16*	/	89	/
CCCCNc1nc(N)nc(-c2cc(Cl)ccc2O)n1	-281	26	13*	-309	105	3
CCOc1cc(C(=O)Nc2cc(C)on2)cc(OCC)c1OCC	-10	64*	0	2	105	4
COC(=O)[C@]12C[C@H](CC(=O)NCc3cccc4ccccc34)C(=O)N(Cc3ccco3)C1=C[C@H](COCc1ccccc1)O[C@@H]2C	8	/	/	3	/	-13
COC(=O)[C@H](CC(C)C)N(CCCc1cn(Cc2ccccc2)nn1)S(=O)(=O)c1ccccc1Br	5	/	/	9	/	-26
Cc1ccccc1C(=O)O/N=C(\N)c1cccc([N+](=O)[O-])c1	-1	94*	3	-2	105	5
C/C=C1\COC(C(=O)NCCCN2CCCC2=O)(C(F)(F)F)C=C1C=C(C)C (configuration not stated)	4	1	1	1	103	8
Cc1ccc(Cn2cc(CN3[C@H](C)COc4cc(Br)ccc4S3(=O)=O)nn2)cc1	2	/	/	2	/	-7
Cc1ccc(-c2ccc(C(=O)Nc3cccc(F)c3)o2)c2ccccc12	-107	35	1	-163	116	-7
COCCn1c(SCC(=O)NCCc2ccc(OC)c(OC)c2)nc2c([nH]c3ccccc32)c1=O	-7	20	0	-8	91	-5
CCC(=O)N(c1nnc(SCC(=O)Nc2ccc(N3CCOCC3)cc2)s1)C1CC1	2	1	/	-1	93	2
O=C(CN(c1ccccc1F)S(=O)(=O)c1ccccc1)NC1CCCCCC1	/	5	1	/	96	/
COc1cccc(C(=O)NC(=O)Nc2cc(C)[nH]n2)c1	1	51*	3	-5	85	-1
CCCCN1CCc2c1nc1ccc(Br)cc1c2N	-99	76*	0	-102	117	-21
CCN(CC)c1ccc(/C=N/NC(=O)Nc2ccccc2)cc1	-31	38	1	-43	95	0
CCOc1nc2c(c(-c3cccs3)c1C#N)Cc1ccccc1-2	-1	6	-1	-1	99	3
Cc1cc(Br)ccc1NC(=O)c1ccc(-n2cncn2)c([N+](=O)[O-])c1	-2	66*	-1	-2	127	-5
O=C(/C=C/c1ccco1)c1cccnc1	-4	0	0	-19	97	10
N#CCCN1CCCN(CCC#N)CCN(CCC#N)CCCN(CCC#N)CC1	-1	3	1	-6	98	4
Cc1ccc(NP(=O)(c2ccc(N(C)C)cc2NC(=O)c2cccs2)N2CCOCC2)cc1Cl (configuration not stated)	-4	50*	-1	2	74	-6
COC(=O)c1oc2ccc(Br)cc2c1NC(=O)CN1CCN(C)CC1	3	3	0	0	95	2
O=c1c2[nH]c3ccccc3c2ncn1CCN1CCCCC1	-6	72*	1	-4	99	1
O=C(Nc1ccc(Cl)cc1C(=O)Nc1ccccn1)c1ccco1	-26	64*	0	-36	108	1
Cc1ccc(N=Nc2c(C)[nH]n(C(N)=S)c2=O)cc1	-2	51*	0	4	102	3
Nc1sc(-c2ccccc2)n[n+]1Cc1cccc2cccnc12	5	85*	2	-6	94	4
SMILES	PLC-gamma1 inh	AHR act	HIF act	PLC-beta3 inh	Yeast superoxide	HGIII-sPLA2 inh
Cc1c(C(=O)N(C)C(C)c2ccccn2)oc2c(F)cccc12 (configuration not stated)	1	54*	2	-4	90	1
Oc1cc(OCc2ccccc2)ccc1-c1[nH]ncc1-c1ccccc1	0	15	0	-4	102	-41
Cc1cc(Nc2ccc(OC(F)F)cc2)cc(=O)n1-c1ccc(OC(F)F)cc1	-7	/	/	-8	/	-15
CCc1nn2c(N)c(/C=C3\C=Nc4ccccc43)c(=O)nc2s1	-9	7	0	-19	118	-25
O=C(CN1CCCc2ccccc21)N/N=C/c1c(O)ccc2ccccc12	-25	38	16*	-30	94	3
Cc1ccc(-n2[nH]c(C)c(/C=N/c3ccccn3)c2=O)cc1	0	11	0	0	93	3
CC(C)(CCl)C(=O)Nc1ccc(C(F)(F)F)cc1	0	-1	0	4	97	1
COc1ccc(Cl)cc1C(=O)O/N=C(\N)c1ccccn1	3	17	2	-2	96	2
O=C(NCCc1csc(-c2ccccc2)n1)c1ccc(Br)o1	-1	19	0	-5	117	-2
Cc1cc(N2CCCC2)ccc1/C=C1\NC(=S)N(C)C1=O	-28	51*	2	-34	81	7
Cc1cc(=O)[nH]c2c1c(C)nn2-c1ccccc1	-1	62*	0	0	102	-3
CCCCN1CCN(C2=Nc3ccccc3Sc3ccccc32)CC1	4	/	/	3	/	4
Cc1noc(C)c1C(=O)Nc1nc(-c2cccs2)cs1	-2	63*	/	-6	107	1
CC(=O)c1sc(Nc2ccccn2)nc1C	-14	61*	1	-19	84	-1
C/C(=N\NC(=O)c1ccccc1C)c1cccnc1	-1	33	-21	-9	89	11
O=C(NCCCn1ccnc1)c1cc([N+](=O)[O-])cc([N+](=O)[O-])c1	0	48*	0	1	124	0
CCN(CC)c1ccc(/C=N/NC(=O)CN2CCCc3ccccc32)cc1	-21	32	0	-30	86	0
C/C(=N\Nc1nc2ccccc2[nH]1)c1ccc2c(c1)OCCO2	-26	56*	1	-44	90	-2
COC(=O)c1c(/N=C/N(C)C)sc2c1CCN(c1ncc(C(F)(F)F)cc1Cl)C2	-19	72*	0	-27	86	-1
COc1cc(NC(=O)c2ccc(OC)c([N+](=O)[O-])c2)ccc1NC(=O)c1ccco1	-3	50*	0	-13	121	-15
Cc1nn(C(=O)c2cccnc2)c(C)c1Sc1ccccc1	6	3	103*	2	99	-3
Cc1ccc2c(C)c(C(=O)N3CCN(C4CCS(=O)(=O)C4)CC3)oc2c1C (configuration not stated)	2	4	0	-5	99	0
O=C(Nc1ccc(-c2nc3ccccc3s2)c(O)c1)C1=COCCO1	i	8	2	i	97	-6
C/C(=N\Nc1ccc([N+](=O)[O-])cc1)c1ccc(-n2nncc2C)cc1	-118	50*	0	-143	81	-21
CCN(CC)C(CNC(=O)CSc1nnnn1-c1ccc(C)c(C)c1)c1ccco1 (configuration not stated)	-2	0	/	-10	64*	-6
Cc1nc(SCC(=O)Nc2nc3ccccc3s2)c(C#N)c(C)c1C	-108	-11	-4	-122	110	9
CCOC(=O)c1sc(N/N=C/c2cc(Br)c(O)c(OC)c2)nc1C	-342	67*	0	-416	100	-2
